Screens as filed in PubChem.
Hits are enriched below; roughly 27% of the tested compounds scored in any of these assays.
CYP2C9 inhib: inhibitors of human CYP2C9. P11712. CYP2C9 Supersomes, luciferin-H conversion, luminescence. inhibition, % at 5 µM. 20% of 96,000 active. AID 777;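 active = blocking of liver enzyme CYP2C9 beyond about 50% at 5 µM, limit read from the data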
Cav3 T inh: inhibitors of human Cav3.2 T-type calcium channel; B-score at 10 µM; Cav3.2-expressing cells, Fluo-4 calcium fluorescence FDSS; active compounds read low; O95180; 4% of 100,000 active;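 active = single-dose well whose peak fluorescence ratio is a statistical outlier from its plate by either plate-standardised score or position-corrected B-score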
CYP2C9 activ: CYP2C9 (human) activation. P11712. recombinant CYP2C9, luciferin-H conversion, luminescence; active compounds read high; factor 1 = untreated enzyme, 0 = blocked. activation factor at 5 µM. 1.4% of 96,000 active;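 active = activation factor of 2 or more for CYP2C9 at a 5 µM dose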;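 note: 0 = sulfaphenazole-blocked wells and 1 = vehicle-only wells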
PTK2B oligo ant: blocks oligomerization of human Pyk2 in cells; Q14289; 0.83% of 99,000 active; Q293 cells, Pyk2 FERM NanoBiT luminescence; active compounds read low; AID 1347419; z-score (the deposit names both 25 µM and 10 µM);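 active = Z-score of -3 or lower, scaled per plate to the spread of control and sample wells; inactive = z-score above -3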;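 note: negative z-score means lost luminescence so less FERM oligomerization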
CYP2C19 inhib: human CYP2C19 inhibition; P33261; CYP2C19 Supersomes, luciferin-H EGE luminescence, 30 min; inhibition, % at 5 µM; 21% of 96,000 active;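 active = CYP2C19 inhibition above a set limit at 5 µM in the primary screen, cut at about 50% in these data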;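 note: plate controls were negative control wells for no effect and 2.5 mM tranylcypromine positive control for full effect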
CYP2C19 act: activators of human cytochrome P450 2C19 | P33261 | recombinant CYP2C19, luciferin-H EGE luminescence; active compounds read high; 0 = fully inhibited enzyme, 1 = untreated enzyme | activation factor at 5 µM | 96,000 tested, under 10 active | AID 1025;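 active = activation factor of at least 2 at 5 µM in the primary screen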;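 note: 0 = wells with 2.5 mM tranylcypromine and 1 = vehicle-only wells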
Starred values were filed as active, the others as inactive; . = no result shown.

SMILES	CYP2C9 inhib	Cav3 T inh	CYP2C9 activ	PTK2B oligo ant	CYP2C19 inhib	CYP2C19 act
Cc1cccc(OCc2nnc(SCC(=O)c3cccs3)n2C)c1C	53*	-0.83	0.5	-0.54	78*	0.2
O=C(N1CCOCC1)N1CCN(c2ccccc2)CC1	10	0.0085	0.9	-0.62	33	0.7
COc1ccc(/C=N/Nc2snc(SC)c2C#N)cc1OC	61*	0.021	0.4	-1	62*	0.4
CC1CCN(C(=O)CN(c2ccc(Cl)c(C(F)(F)F)c2)S(C)(=O)=O)CC1	-133	-1.2	2.3*	-0.08	75*	0.2
CC1CN=C(N(C(=O)Nc2ccccc2)C(C)C)S1 (stereo not drawn)	.	-0.3	.	0.43	.	.
CCN(CC)S(=O)(=O)c1cccc(-c2nnc(SCc3nnc(-c4ccccc4)o3)n2C)c1	55*	1.9	0.5	1.5	88*	0.1
C#CCOC(=O)c1ccc(-n2cncn2)nc1	33	-0.052	0.7	0.68	82*	0.2
COc1cc(Br)c(C(C)NC(=O)c2ccc(C)cc2)cc1OC (stereo not drawn)	25	0.072	0.8	-0.99	35	0.7
C=CCNC(=O)c1oc2ccc(S(=O)(=O)N(CC)CC)cc2c1C	47	0.22	0.5	-0.27	24	0.8
CCC(=O)Nc1cccc(NC(=O)COc2ccc(OC)cc2)c1	-51	0.21	1.5	0.63	36	0.6
C=CCOc1c(Br)cc(CNc2ccc(NC(=O)C(C)C)c(OC)c2)cc1OC	46	-3.8*	0.5	1.5	61*	0.4
CCOC(=O)c1cc(C(=O)OCC)cc(-n2cc(O)c(C(=O)OCC)n2)c1	-10	0.68	1.1	-1.6	-7	1.1
O=C(NCCc1nc(-c2ccccc2)no1)c1ccccc1	.	0.33	.	.	.	.
CCOC(=O)Nc1nnc(CCc2ccccc2)s1	62*	0.78	0.4	0.02	44	0.6
COc1ccc(N(C(=O)C(C)C)S(=O)(=O)c2ccc3c(c2)n(C)c(=O)n3C)cc1	65*	1.6	0.3	-0.06	14	0.9
COc1ccc(CCNC(=O)CN2CCC(C(N)=O)CC2)cc1	-17	0.51	1.2	0.78	-19	1.2
COC(=O)c1ccc(C)c(NC(=O)c2c(-c3ccccc3)noc2C)c1	39	-0.31	0.6	-0.32	69*	0.3
COc1cccc(-n2nnnc2SCC(=O)NCCc2ccccc2)c1	13	-1.9	0.9	1.6	93*	0.1
O=C1CC(C(=O)Nc2ccc(F)c(Cl)c2)N=C(N2CCCCC2)N1 (stereo not drawn)	10	0.42	0.9	0.97	7	0.9
C=CCn1c(NC(=O)c2ccc(Br)o2)c(S(=O)(=O)c2ccccc2)c2nc3ccccc3nc21	53*	.	0.5	0.46	7	0.9
CCCc1nc2sc3c(c2c(=O)n1N)CCC3	-6	.	1.1	0.32	74*	0.3
N#CCN1CCN(CC(=O)Nc2cccc3ccccc23)CC1	-5	0.88	1	0.44	-1	1
CN(C(=O)COC(=O)COc1ccccc1F)C1CCS(=O)(=O)C1 (stereo not drawn)	-11	-0.26	1.1	0.4	-1	1
COc1cc(/C=C2\SC(c3ccc(C)cc3)=NC2=O)cc(OC)c1OC	63*	-0.99	0.4	-0.32	22	0.8
CS(=O)(=O)c1ccc(-c2cc(Br)sc2-c2ccc(F)cc2)cc1	.	-3.7	.	.	.	.
SMILES	CYP2C9 inhib	Cav3 T inh	CYP2C9 activ	PTK2B oligo ant	CYP2C19 inhib	CYP2C19 act
N#C/C(=C/c1ccc(Sc2nc3ccccc3[nH]2)o1)c1ccccc1F	90*	-2.9	0.1	-2.6	95*	0.1
COc1ccc(-c2[nH]c(-c3ccccc3)nc2SCC(=O)NCc2ccco2)cc1OC	10	1.1	0.9	.	16	0.8
CCOC(=O)N1CCN(C(=O)Nc2ccc3nc(C)c(C)nc3c2)CC1	12	0.39	0.9	0.96	16	0.8
COc1cccc(C2CC(c3ccccc3Cl)Nc3ncnn32)c1 (stereo not drawn)	.	.	.	0.46	.	.
N#Cc1cc2c(nc1SCc1nc3ccccc3[nH]1)CCC2	28	-0.77	0.7	.	19	0.8
CCN(CC)S(=O)(=O)c1ccc(OCC(=O)NCc2ccccc2)cc1	67*	0.82	0.3	-0.46	-3	1
O=C(NNC(=O)c1ccccc1-n1cccc1)c1ccc(Cl)cc1	-78	-0.14	1.8	1.6	-1	1
O=c1c2ccccc2nc2n1C(CSCc1ccc(Cl)cc1)CS2 (stereo not drawn)	29	.	0.7	0.08	75*	0.2
CN(C[C@H](Cc1ccccc1)N(C[C@H](c1ccccc1)N(CCc1ccccc1)N=O)N=O)N=O	.	-1	.	.	.	.
C=C1CSc2nc3ccccc3c(=O)n21	-7	1	1.1	0.65	-3	1
Cc1ccc(C(=O)N(c2ccccn2)C(C)c2ccco2)cc1C (stereo not drawn)	22	0.77	0.8	0.21	41	0.6
COc1ccc(Cl)cc1-n1c(=S)sc2c(=O)[nH]c(SCC(=O)NCC3CCCO3)nc21 (stereo not drawn)	53*	-0.61	0.5	2.4	3	1
O=C(NCc1ccccc1)c1onc(CSc2ccccc2)c1C(=O)NCC1CC1	.	-3	.	.	.	.
O=C(Nc1ccc2c(c1)OCO2)C1CCCN1C(=O)OCc1ccccc1 (stereo not drawn)	81*	-0.22	0.2	0.13	99*	0
C=CCn1c(C)cc(C(=O)CSc2nnc(Cc3ccccc3)o2)c1C	-43	-0.86	1.4	1.7	-1	1
CCOC(=O)n1c(=O)n(Cc2c(Cl)cccc2Cl)c2ccccc21	48	-2.4	0.5	-1.9	61*	0.4
COc1ccc(C(OC(=O)c2cccs2)C(=O)NCC2CCCO2)cc1 (stereo not drawn)	42	2.4	0.6	-0.45	63*	0.4
Cc1ccc(S(=O)(=O)N2CCC(C(=O)Nc3nnc(C45CC6CC(CC(C6)C4)C5)s3)CC2)cc1	-5	-0.17	1.1	.	14	0.9
CCOc1cc(/C=N/NC(=O)Cn2nc([N+](=O)[O-])cc2C)cc(Br)c1OCc1ccccc1C	70*	-0.84	0.3	0.02	47	0.5
CCOC(=O)c1c(C)n(C)c2ccc(OCC(O)Cn3c(C)nc4ccccc43)cc12 (stereo not drawn)	70*	-1.3	0.3	-2	47	0.5
CCOc1cc(/C=N/NC(=O)COc2cccc(C)c2)ccc1OC(=O)c1cccs1	59*	.	0.4	-0.42	18	0.8
COC(=O)[C@H](CCSC)NC(=O)Nc1ccc(C(C)=O)cc1	-12	1	1.1	0.3	-4	1
Cc1ccc2c(c1)C1CN(C)CCC1N2C(=O)Nc1ccc(Cl)cc1 (stereo not drawn)	-3	-1.5	1	-0.87	12	0.9
C=CCn1c(SCCC#N)nnc1-c1ccncc1	9	0.35	0.9	1	55*	0.4
